Screening results as filed in PubChem.
SENP8 block-1: SENP8 protease inhibitors, primary screen, biochemical, luminescence; Sentrin-specific protease 8 (Homo sapiens), Q96LD8; purified SENP8, Z-RLRGG-aminoluciferin cleavage; inhibition, % at 10 µM; actives 1.2% (n = 330,000); in the data active means inhibition above about 50%
HSP90 refold inh: HSP90 inhibitors, primary screen, cell lysate, luminescence; Heat shock protein HSP 90 (rabbit reticulocyte lysate; luciferase refolding); Rabbit reticulocyte lysate, luciferase refolding luminescence, 3 h; inhibition, % at 5.6 µM; actives 0.91% (n = 290,000);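 active means inhibition above the screen-wide mean plus 3 SD, computed separately per campaign, cut at about 16% in these data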;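 further: 0% = DMSO wells and 100% = 60 µM geldanamycin wells; inhibitors lower the luminescence because luciferase stays unfolded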
SENP7 block: SENP7 protease inhibitors, primary screen, biochemical, luminescence, uHTS. Sentrin-specific protease 7 (Homo sapiens), Q9BQF6. recombinant SENP7, Z-RLRGG-aminoluciferin luminescence, 40 min. inhibition, % at 5 µM. actives 1.5% (n = 330,000). AID 434973, 2010;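 active means inhibition above about 50% at the single test dose, limit read from the data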;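 further: plate controls were DMSO with enzyme for no effect and no enzyme buffer wells for full effect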
Platelet DG rel: inhibitors of platelet dense granule secretion, primary screen, cell-based, MLPCN, human platelets | human platelet-rich plasma, SFLLRN dense granule ATP release, luminescence | inhibition, %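 (compounds screened at 7.5 µM in platelet-rich plasma)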 | actives 0.22% (n = 300,000) | AID 1663, 2009;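 active means mean replicate score, as percent of positive control, at or above 50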
SENP8 block-2: human SENP8 protease inhibitors, primary screen, biochemical, fluorescence, Nedd8 protein substrate, uHTS. Sentrin-specific protease 8 (Homo sapiens), Q96LD8. AID 602440, 2012. recombinant SENP8. actives 0.64% (n = 360,000). inhibition, % at 20 µM; in the data active means inhibition mostly above about 40%, no sharp cut-off; inactive means mostly below about 27%
SENP6 block: SENP6 protease inhibitors, primary screen, biochemical, luminescence, uHTS. inhibition, % at 10 µM. AID 2599, 2010. Recombinant SENP6 catalytic domain, aminoluciferin luminescence. actives 1.8% (n = 330,000);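 active means inhibition above about 50% at the single tested dose, limit read from the data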;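 further: plate controls were DMSO wells with enzyme for no effect and DMSO wells lacking enzyme for full effect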
Target sequence (Q9GZR1 628-1112 limits assumed): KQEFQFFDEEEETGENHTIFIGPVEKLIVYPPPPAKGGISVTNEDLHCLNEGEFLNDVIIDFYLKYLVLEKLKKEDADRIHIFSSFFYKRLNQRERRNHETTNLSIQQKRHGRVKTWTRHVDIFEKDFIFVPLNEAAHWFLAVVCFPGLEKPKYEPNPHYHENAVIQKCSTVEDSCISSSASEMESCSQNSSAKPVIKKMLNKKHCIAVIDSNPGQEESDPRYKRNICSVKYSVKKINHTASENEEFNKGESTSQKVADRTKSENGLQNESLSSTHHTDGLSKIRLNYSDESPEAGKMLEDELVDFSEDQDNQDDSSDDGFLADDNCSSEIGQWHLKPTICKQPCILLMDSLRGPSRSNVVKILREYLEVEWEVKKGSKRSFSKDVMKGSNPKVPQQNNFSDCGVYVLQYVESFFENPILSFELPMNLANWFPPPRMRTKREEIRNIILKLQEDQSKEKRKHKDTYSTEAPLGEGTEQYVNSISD
SENP8 conf: SENP8 protease inhibitors, retest, confirmation, biochemical, luminescence, single concentration; shares compounds with SENP7 block; Recombinant SENP8, Z-RLRGG-aminoluciferin luminescence, 60 min; inhibition, % at 12.5 µM; actives 40% (n = 6,200);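 active means mean inhibition across replicates above about 50%, limit read from the data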
SENP6 conf: SENP6 protease inhibitors, confirmation, biochemical, luminescence, single concentration | shares compounds with SENP7 block | recombinant SENP6, Z-RLRGG-aminoluciferin luminescence | inhibition, % at 12.5 µM | actives 58% (n = 6,200)
SENP7 confirm: SENP7 protease inhibitors, retest, confirmation, biochemical, luminescence, single concentration. inhibition, % at 12.5 µM. actives 69% (n = 6,200). shares compounds with SENP7 block. AID 488917, 2010. recombinant SENP7, Z-RLRGG-aminoluciferin luminescence, 40 min
Casp3 SENP sel: caspase-3 protease inhibitors, confirmation, selectivity assay for SENP inhibitor project, biochemical, single concentration; inhibition, % at 12.5 µM; actives 60% (n = 6,200); shares compounds with SENP7 block; purified caspase-3, Z-DEVD-aminoluciferin luminescence, 60 min;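 active means mean inhibition above about 50%, limit read from the data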;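 further: plate controls were enzyme with DMSO for no effect and wells without caspase-3 for full effect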
Target sequence (P42574 28-227 limits assumed): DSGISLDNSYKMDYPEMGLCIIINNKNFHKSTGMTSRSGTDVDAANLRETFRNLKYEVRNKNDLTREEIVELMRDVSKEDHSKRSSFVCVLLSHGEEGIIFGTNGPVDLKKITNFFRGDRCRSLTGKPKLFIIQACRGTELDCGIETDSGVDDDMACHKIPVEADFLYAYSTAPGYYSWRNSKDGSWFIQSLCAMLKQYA
SENP luc ctr: counter-screen for SENP inhibitors: luminescence interference | shares compounds with SENP7 block | actives 39% (n = 6,200) | Pre-incubated SENP8/Z-RLRGG-aminoluciferin, luciferase luminescence interference | inhibition, % at 12.5 µM;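 active means mean inhibition above about 50% when retested at one dose, limit read from the data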;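 further: plate controls were DMSO wells with completed reaction for no effect and substrate without enzyme for full effect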
Starred values were filed as active, the others as inactive; / = no result shown. Hits are enriched below; roughly 2.8% of the tested compounds scored in any of these assays.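 How the source made its calls, unless noted: active means mean inhibition above about 50% in the one-dose retest (limit read from the data); inactive means the rest.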

SMILES	SENP8 block-1	HSP90 refold inh	SENP7 block	Platelet DG rel	SENP8 block-2	SENP6 block	SENP8 conf	SENP6 conf	SENP7 confirm	Casp3 SENP sel	SENP luc ctr
CN(C)S(=O)(=O)n1cc(/C=C(\NC(=O)c2ccccc2Cl)C(=O)N2CCOCC2)c2ccccc21	-9.7	-6.2	-6.7	6.7	6.6	-1.5	/	/	/	/	/
CC(C)COP(=O)(OCC(C)C)C(O)c1ccc(N(C)C)cc1 (stereo not given)	-5.0	-1.2	-1.0	6.7	13.6	-13.6	/	/	/	/	/
CC1CCN(c2ccc(/C=N/n3nnnc3N)cc2[N+](=O)[O-])CC1	-2.6	-1.7	12.6	-6.4	22.7	-2.7	/	/	/	/	/
COc1cc(OC)cc(C(=O)Nc2ccc3nc4n(c(=O)c3c2)CCCCC4)c1	79.9*	-4.1	82.6*	3.3	2.9	81.4*	86.9*	86.0*	97.6*	88.1*	55.0*
Cc1cc(NC(=O)c2ccc3c(c2)OCO3)ccc1NC(=O)c1ccccc1	61.1*	-0.8	91.9*	1.0	7.0	85.1*	-24.7	32.5	29.5	6.9	-3.0
Cc1ccc(-n2ncc3c(SCC(N)=O)ncnc32)cc1C	57.0*	-1.1	29.2	-0.4	-115.8	44.4	-26.2	-15.4	0.4	6.7	-5.5
CCc1nc(SCc2ccc(F)cc2)[nH]c(=O)c1C#N	-1.1	-1.7	3.1	/	17.4	-15.0	/	/	/	/	/
O=C(Nc1cccc(-c2ccc(N3CCCCC3)nn2)c1)c1ccco1	53.7*	/	73.1*	11.5	-10.9	76.0*	77.1*	73.8*	90.8*	74.7*	72.5*
CCOC(=O)c1oc2ccc(S(=O)(=O)N3CCOCC3)cc2c1C	0.4	-0.1	-2.3	0.4	25.7	-18.5	/	/	/	/	/
Cn1c2ccccc2c(=O)c2cc(C#CC3=CCCCC3)ccc21	28.0	/	-0.2	/	-498.1	39.0	/	/	/	/	/
CCCCSc1nc2c(cnn2-c2ccccc2)c(=O)n1N	44.2	-0.6	68.4*	7.0	15.5	81.7*	68.8*	66.6*	88.0*	62.9*	47.9
COc1ccc2cc(-c3ccn[nH]3)ccc2c1	45.4	-3.0	59.2*	12.0	4.3	65.8*	31.7	53.0*	83.6*	45.3	64.0*
O=C(COC(=O)c1cccs1)c1ccc2c(c1)OCCO2	79.9*	7.3	13.9	22.2	13.5	94.9*	98.6*	99.4*	102.5*	96.9*	97.0*
O=C(COC(=O)c1cccnc1Cl)c1ccc(Cl)cc1Cl	-3.2	-2.1	67.0*	17.1	7.3	84.7*	45.4	36.5	88.5*	77.7*	74.2*
CCOC(=O)N1CCN(C(=O)CSc2nnc3[nH]c(=O)c(C)c(C)n23)CC1	12.3	/	-2.4	28.7	4.3	-13.0	/	/	/	/	/
O=C(O)c1ccc(-c2nc3scc(-c4ccccc4)c3c(=O)[nH]2)cc1	31.7	1.9	25.1	-1.8	-404.8	61.1*	37.5	29.5	61.9*	22.6	18.0
CC1=NN(C(N)=S)C(=O)C1N=Nc1ccc(Cl)cc1Cl (stereo not given)	93.6*	10.4	36.0	-0.1	29.7	91.4*	81.4*	85.6*	93.7*	71.5*	66.9*
COc1ccc2c(=O)c(-c3nc(C)cs3)coc2c1	90.6*	4.8	96.0*	0.3	-40.7	93.5*	-6.9	52.8*	84.4*	75.9*	57.3*
CC(C)c1ccc(/C=C2\SC(=O)N(CC(=O)NCCCn3ccnc3)C2=O)cc1	10.7	-4.4	14.7	13.2	3.5	15.2	/	/	/	/	/
O=C(/C=C/c1cccc([N+](=O)[O-])c1)NCCN1C(=O)S/C(=C\c2cccnc2)C1=O	-4.8	2.9	1.3	-2.2	22.0	11.3	/	/	/	/	/
C=C(C)CN(CC)c1nc(N)c2c(N)nc3c(c2c1C#N)CC(=O)N3C12CC3CC(CC(C3)C1)C2	86.5*	2.5	27.0	7.7	-209.8	85.1*	-9.6	-5.4	-9.5	-10.8	-7.4
N/C(=N\OC(=O)c1ccco1)c1ccccn1	49.2	4.1	77.6*	1.5	17.3	76.4*	61.9*	62.2*	91.0*	92.3*	76.0*
Cc1ccccc1Nc1nnc(SCC(=O)NCc2ccco2)s1	5.7	3.6	6.5	/	1.3	-4.6	/	/	/	/	/
CC1(C)Cc2nc3oc4c(=O)n(CC(=O)Nc5ccccc5)cnc4c3cc2CO1	-10.3	4.1	-4.9	0.7	-63.1	-18.1	/	/	/	/	/
CCN(c1ccc(NC(=O)CSCc2c(C)noc2C)cc1)C(C)C	-1.1	/	8.5	/	-6.9	-2.8	/	/	/	/	/
SMILES	SENP8 block-1	HSP90 refold inh	SENP7 block	Platelet DG rel	SENP8 block-2	SENP6 block	SENP8 conf	SENP6 conf	SENP7 confirm	Casp3 SENP sel	SENP luc ctr
O=C(Nc1ccon1)c1cc2c(s1)CCCC2	83.6*	3.2	93.0*	-0.6	9.5	88.6*	8.1	90.0*	100.2*	91.7*	63.4*
CCOC(=O)c1nc(Nc2cc(Cl)ccc2OC)c2ccccc2n1	1.0	6.2	-2.1	3.3	-68.7	-22.4	/	/	/	/	/
CC(=O)Nc1cccc(NC(=O)Nc2ccc(F)cc2F)c1	-16.2	-2.1	-5.9	-0.6	10.4	-19.1	/	/	/	/	/
CSc1nsc(/C=C/Nc2ccc(C(=O)O)cc2)c1C#N	18.1	4.6	2.6	-1.9	-133.6	58.4*	19.1	68.1*	88.6*	56.9*	28.0
O=C(Nc1ccc(F)cc1)c1nsc(Cl)c1Cl	84.3*	-3.2	82.8*	-18.9	31.9	93.7*	62.0*	87.4*	97.4*	90.3*	57.3*
CC(=O)c1sc(Nc2ccccc2)nc1C	/	/	/	/	-352.2	/	/	/	/	/	/
O=C(/C=C/c1ccccc1Cl)c1ccc(O)cc1	82.3*	0.4	72.7*	27.8	22.0	89.9*	8.2	-3.5	-1.1	14.1	55.2*
